Data as given in PubChem BioAssay (NCATS).
Results filed as inconclusive are left out. Entries that show only a call come without a potency. A number with no mark means an inactive call. Active and inactive are the calls of the source. Calls come from the whole dose curve; as a rule, active = well fitted curve in the direction sought with a large enough effect; inconclusive = small, poorly fitted or top-dose-only effect, or another doubt; inactive = no such curve, though single readings can be large; an effect the other way counts as inactive or inconclusive.

How the values were obtained:
[1] = biological target: Rap guanine nucleotide exchange factor 3 (Homo sapiens) (UniProt O95398); test: Confirmatory qHTS for agonist of cAMP-regulated guanine nucleotide exchange factor 3 (EPAC1) (AID 1645881);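 note: EPAC1 catalysed release of BODIPY-GDP from Rap1B seen as fluorescence loss; nearly all actives have a fitted effect of over 75% in size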
[2] = biological target: Rap guanine nucleotide exchange factor 4 (Homo sapiens) (UniProt Q8WZA2); test: Confirmatory qHTS for agonist of cAMP-regulated guanine nucleotide exchange factor 4 (EPAC2) (AID 1645884);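 note: nucleotide exchange releases bodipy-GDP from Rap1 and this lowers its fluorescence; nearly all actives have a fitted effect of over 65% in size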
[3] = biological target: Rap guanine nucleotide exchange factor 4 (Homo sapiens) (UniProt Q8WZA2); test: Confirmatory qHTS for antagonist of cAMP-regulated guanine nucleotide exchange factor 4 (EPAC2) (AID 1645885); note: nearly all actives have a fitted effect of over 25% in size; note: potency is the fitted concentration of half-maximal effect
[4] = biological target: Rap guanine nucleotide exchange factor 3 (Homo sapiens) (UniProt O95398); test: Counterscreen qHTS for antagonist of cAMP-regulated guanine nucleotide exchange factor 3 (EPAC1) (AID 1645888);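 note: fluorescence loss as bound BODIPY-GDP is released from Rap1B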
Summary of the method: (§1)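 Measured: fluorescence of BODIPY-GDP bound to Rap1B, which falls as exchange proceeds. Conditions include 50 uM competing GDP, 5 and 30 min reads, and a later cAMP challenge for antagonist detection.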

[5] = biological target: Rap guanine nucleotide exchange factor 3 (Homo sapiens) (UniProt O95398); test: Counterscreen qHTS for agonist of cAMP-regulated guanine nucleotide exchange factor 3 (EPAC1) (AID 1645889); note: nearly all actives have a fitted effect of over 40% in size; note: potency is the fitted concentration of half-maximal effect
Summary of the method: as §1

Chain of Rap guanine nucleotide exchange factor 3 (Homo sapiens) (O95398 whole entry, looked up): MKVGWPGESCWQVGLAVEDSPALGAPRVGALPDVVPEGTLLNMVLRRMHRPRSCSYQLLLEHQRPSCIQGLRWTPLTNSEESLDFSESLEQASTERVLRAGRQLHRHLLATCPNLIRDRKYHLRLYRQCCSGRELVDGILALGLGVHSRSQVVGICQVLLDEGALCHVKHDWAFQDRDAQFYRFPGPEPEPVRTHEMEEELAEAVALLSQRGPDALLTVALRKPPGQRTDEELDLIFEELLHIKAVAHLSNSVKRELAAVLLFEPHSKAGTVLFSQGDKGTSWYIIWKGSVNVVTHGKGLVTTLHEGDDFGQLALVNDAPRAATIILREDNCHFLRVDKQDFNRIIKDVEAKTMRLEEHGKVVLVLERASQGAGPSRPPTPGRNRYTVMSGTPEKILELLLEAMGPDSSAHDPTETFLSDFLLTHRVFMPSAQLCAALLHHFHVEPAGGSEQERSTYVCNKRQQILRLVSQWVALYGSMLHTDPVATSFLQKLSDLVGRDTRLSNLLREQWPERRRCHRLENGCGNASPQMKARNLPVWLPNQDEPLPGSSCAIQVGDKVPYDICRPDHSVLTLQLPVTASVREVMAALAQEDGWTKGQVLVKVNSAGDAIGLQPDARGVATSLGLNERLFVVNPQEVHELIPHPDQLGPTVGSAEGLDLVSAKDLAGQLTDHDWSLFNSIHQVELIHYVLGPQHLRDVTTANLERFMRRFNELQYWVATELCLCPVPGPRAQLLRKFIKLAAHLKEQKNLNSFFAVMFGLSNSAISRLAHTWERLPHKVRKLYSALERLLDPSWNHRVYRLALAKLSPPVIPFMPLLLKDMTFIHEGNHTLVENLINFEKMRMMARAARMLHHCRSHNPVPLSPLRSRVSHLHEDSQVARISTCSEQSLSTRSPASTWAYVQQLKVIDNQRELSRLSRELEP
Chain of Rap guanine nucleotide exchange factor 4 (Homo sapiens) (Q8WZA2 whole entry, looked up): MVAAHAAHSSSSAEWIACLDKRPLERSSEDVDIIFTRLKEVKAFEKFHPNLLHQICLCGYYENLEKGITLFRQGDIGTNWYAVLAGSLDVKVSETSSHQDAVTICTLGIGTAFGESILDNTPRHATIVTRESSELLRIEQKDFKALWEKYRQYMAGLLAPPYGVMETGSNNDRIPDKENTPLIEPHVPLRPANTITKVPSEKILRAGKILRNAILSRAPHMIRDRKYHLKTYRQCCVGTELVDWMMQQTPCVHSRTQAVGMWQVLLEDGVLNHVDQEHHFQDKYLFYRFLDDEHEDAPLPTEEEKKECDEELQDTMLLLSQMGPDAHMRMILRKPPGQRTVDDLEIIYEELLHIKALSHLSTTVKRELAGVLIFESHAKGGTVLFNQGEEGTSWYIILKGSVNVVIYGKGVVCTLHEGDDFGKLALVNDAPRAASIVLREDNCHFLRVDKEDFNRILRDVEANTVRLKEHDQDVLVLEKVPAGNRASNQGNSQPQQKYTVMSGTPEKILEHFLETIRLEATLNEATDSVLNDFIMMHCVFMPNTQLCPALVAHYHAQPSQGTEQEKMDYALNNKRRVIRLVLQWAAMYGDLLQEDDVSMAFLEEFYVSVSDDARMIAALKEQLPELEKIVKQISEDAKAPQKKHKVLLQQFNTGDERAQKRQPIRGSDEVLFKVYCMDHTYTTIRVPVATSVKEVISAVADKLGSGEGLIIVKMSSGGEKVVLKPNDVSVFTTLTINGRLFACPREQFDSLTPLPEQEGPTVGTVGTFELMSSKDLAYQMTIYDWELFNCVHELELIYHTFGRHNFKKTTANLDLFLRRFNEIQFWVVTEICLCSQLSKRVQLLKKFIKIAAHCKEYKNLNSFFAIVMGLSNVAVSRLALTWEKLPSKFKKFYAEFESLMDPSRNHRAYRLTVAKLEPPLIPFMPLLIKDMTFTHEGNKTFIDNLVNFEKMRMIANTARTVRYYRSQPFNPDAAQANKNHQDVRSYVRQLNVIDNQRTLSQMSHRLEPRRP

| Structure (SMILES) | Potency [1] | Potency [2] | Potency [3] | Potency [4] | Potency [5] | activation [2] | activity change, negative = inhibition [4] | activation [5] | outcome [3] |
| --- | --- | --- | --- | --- | --- | --- | --- | --- | --- |
| Cc1ccccc1Cn1nnc2c(=O)[nH]c(C3CCCN(C(=O)c4ccc(C(C)(C)C)cc4)C3)nc21 (stereo not given) | inactive | inactive | inactive | inactive | inactive | – | – | – | – |
| CC(C)C[C@H]1COCCS(=O)(=O)N1Cc1cccc(Cl)c1 | inactive | – | inactive | – | – | 5.51% [at 17.1 µM, percent relative to cAMP agonist control] | -14.3% [at 30.8 µM] | 2.08% [at 30.8 µM] | – |
| O=C(Nc1nc(-c2ccc(Cl)cc2)cs1)C1=COCCO1 | inactive | – | inactive | – | – | 5.12% [at 17.1 µM, percent relative to cAMP agonist control] | -14.7% [at 30.8 µM] | 13.1% [at 30.8 µM] | – |
| Cc1c([N+](=O)[O-])cnc(Sc2ccccc2)c1[N+](=O)[O-] | inactive | inactive | inactive | inactive | inactive | – | – | – | – |
| N#C/C(=C\c1ccc(OCc2ccc(C(=O)O)cc2)cc1)C(=O)N1CCOCC1 | inactive | inactive | 21.3 µM (active) | inactive | inactive | – | – | – | – |
| C[C@@H]1COC(=O)[C@H](NC(=O)OCC2c3ccccc3-c3ccccc32)C/C=C\C[C@@H](CC(=O)N[C@H](CO)Cc2ccccc2)C(=O)N1 | inactive | – | inactive | – | – | 2.82% [at 17.1 µM, percent relative to cAMP agonist control] | -6.46% [at 30.8 µM] | -0.359% [at 30.8 µM] | – |
| Cc1ccc(NC(=O)C2(C)CCN2CCc2ccccc2)cc1 (stereo not given) | inactive | – | inactive | – | – | -1.02% [at 17.1 µM, percent relative to cAMP agonist control] | 1.14% [at 30.8 µM] | 6.12% [at 30.8 µM] | – |
| CCC(C)[C@H]1COCCS(=O)(=O)N1Cc1ccc(Cl)cc1Cl (stereo not given in full) | inactive | inactive | inactive | inactive | inactive | – | – | – | – |
| CC(C)CC1C(=O)N(Cc2cn(Cc3ccco3)nn2)CCS(=O)(=O)N1Cc1ccc(-c2ccccc2)cc1 (stereo not given) | inactive | inactive | 19 µM (active) | inactive | inactive | – | – | – | – |
| Brc1ccc(/C=N/Nc2nc3ccccc3o2)cc1 | inactive | inactive | inactive | inactive | inactive | – | – | – | – |
| COc1cc(/C=C2/SC(=O)NC2=O)ccc1OCc1ccccc1 | inactive | inactive | inactive | inactive | inactive | – | – | – | – |
| Cn1c(SCC(=O)Nc2ccc(C(=O)O)cc2)nc2scc(-c3ccccc3Cl)c2c1=O | inactive | inactive | 42.6 µM (active) | inactive | inactive | – | – | – | – |
| CC(C)(C)N1CC(c2nc3ccccc3n2CCOc2ccccc2)CC1=O (stereo not given) | inactive | inactive | inactive | inactive | inactive | – | – | – | – |
| CCc1ccc2c(c1)NC(=O)C2(C)Cc1ccccc1OC (stereo not given) | inactive | inactive | inactive | inactive | inactive | – | – | – | – |
| O=c1cc(-c2c(O)c3ccccc3n(Cc3ccccc3)c2=O)[nH][nH]1 | inactive | inactive | inactive | inactive | inactive | – | – | – | – |
| COc1ccc(/C=N\Nc2ccc([N+](=O)[O-])cc2)c(C(=O)O)c1OC | inactive | inactive | inactive | inactive | inactive | – | – | – | – |
| O=C(CCn1cnc2onc(-c3ccc(F)cc3)c2c1=O)Nc1ccc(F)c(Cl)c1 | inactive | inactive | inactive | inactive | inactive | – | – | – | – |
| COc1cc(NC2c3ncccc3C(=O)N2Cc2ccco2)cc(OC)c1 (stereo not given) | inactive | inactive | inactive | inactive | inactive | – | – | – | – |
| Cc1cccc(NC(=O)c2ccc(-n3cncn3)c([N+](=O)[O-])c2)c1 | inactive | – | inactive | – | – | 2.79% [at 17.1 µM, percent relative to cAMP agonist control] | -21.4% [at 30.8 µM] | 23.9% [at 30.8 µM] | – |
| CC1(Cc2ccc(OC(F)(F)F)cc2)C(=O)Nc2ccc(OC(F)(F)F)cc21 (stereo not given) | inactive | – | inactive | – | – | -11.8% [at 17.1 µM, percent relative to cAMP agonist control] | -17.3% [at 30.8 µM] | 35.9% [at 30.8 µM] | – |
| CCOc1cccc(-c2c(C(=O)N/N=C/c3cccs3)nnn2-c2nonc2N)c1 | inactive | – | inactive | – | 10 µM (active) | 2.81% [at 17.1 µM, percent relative to cAMP agonist control] | 15% [at 30.8 µM] | – | – |

| Structure (SMILES) | Potency [1] | Potency [2] | Potency [3] | Potency [4] | Potency [5] | activation [2] | activity change, negative = inhibition [4] | activation [5] | outcome [3] |
| --- | --- | --- | --- | --- | --- | --- | --- | --- | --- |
| COc1ccccc1N(CC(=O)Nc1cc(C)on1)S(=O)(=O)c1ccc(Cl)cc1 | inactive | – | inactive | – | – | 2.18% [at 17.1 µM, percent relative to cAMP agonist control] | -8.9% [at 30.8 µM] | 29.1% [at 30.8 µM] | – |
| Cc1c(N=Cc2cc(Br)cc(Br)c2O)cccc1C(=O)O | inactive | – | inactive | – | – | -1.44% [at 17.1 µM, percent relative to cAMP agonist control] | -0.566% [at 30.8 µM] | 3.4% [at 30.8 µM] | – |
| O=C(NN1C(=O)/C(=C/C=C/c2ccco2)SC1=S)c1ccncc1 | inactive | inactive | inactive | inactive | inactive | – | – | – | – |
| N#Cc1c(-c2ccccc2)c(C#N)c2nc3ccccc3n2c1N | inactive | inactive | 84.9 µM (active) | inactive | inactive | – | – | – | – |
| O=C(/C=C/c1ccc(Br)o1)NCc1ccccc1 | inactive | – | inactive | – | – | -1.62% [at 17.1 µM, percent relative to cAMP agonist control] | 13% [at 30.8 µM] | 21.3% [at 30.8 µM] | – |
| COc1cccc(OCc2cc(/C=N/Nc3ccc(C(=O)O)cc3)ccc2OC)c1 | inactive | – | inactive | – | – | 6.81% [at 17.1 µM, percent relative to cAMP agonist control] | -4.72% [at 30.8 µM] | 21.5% [at 30.8 µM] | – |
| CC(C)(C)NC(=O)C(c1ccc(C#N)cc1)n1c(=O)c(-c2ccco2)nc2ccccc21 (stereo not given) | inactive | inactive | inactive | inactive | inactive | – | – | – | – |
| CC1=NN(c2ccc(Br)cc2)C(=O)/C1=C/c1cccs1 | inactive | – | inactive | – | 14.1 µM (active) | 4.12% [at 17.1 µM, percent relative to cAMP agonist control] | 29.1% [at 30.8 µM] | – | – |
| CC(C)(C)C(=O)NC(Nc1cccc2cccnc12)C(Cl)(Cl)Cl (stereo not given) | inactive | – | inactive | – | – | 7.17% [at 17.1 µM, percent relative to cAMP agonist control] | -6% [at 30.8 µM] | 21.1% [at 30.8 µM] | – |
| Nc1ccc(C(=O)N/N=C/c2cn(Cc3ccccc3F)c3ccccc23)cc1 | inactive | – | inactive | – | – | 7.25% [at 17.1 µM, percent relative to cAMP agonist control] | 31.2% [at 30.8 µM] | 39.9% [at 30.8 µM] | – |
| CCN(c1ccc(NC(=O)CCc2nc3sc4c(c3c(=O)[nH]2)CCCC4)cc1)C(C)C | inactive | – | inactive | – | – | -1.91% [at 17.1 µM, percent relative to cAMP agonist control] | -10.9% [at 30.8 µM] | 2.05% [at 30.8 µM] | – |
| O=C(N/N=C/c1ccccc1O)c1cccc(C(F)(F)F)c1 | inactive | – | inactive | – | – | 5.14% [at 17.1 µM, percent relative to cAMP agonist control] | -7.23% [at 30.8 µM] | 8.8% [at 30.8 µM] | – |
| Cc1nnc(Sc2cc(NCCCO)c([N+](=O)[O-])c3nonc23)s1 | inactive | – | inactive | – | 8.91 µM (active) | 3.11% [at 17.1 µM, percent relative to cAMP agonist control] | 1.69% [at 30.8 µM] | – | – |
| CCOC(=O)C1=C(N)OC2=C(C(=O)CCC2)C1c1sccc1C (stereo not given) | inactive | – | inactive | – | – | 4.2% [at 17.1 µM, percent relative to cAMP agonist control] | -19.9% [at 30.8 µM] | -1.77% [at 30.8 µM] | – |
| CC(C)(C)c1ccc(Cn2nnc3c(=O)[nH]c(C4CCN(C(=O)Cc5cccs5)CC4)nc32)cc1 | inactive | inactive | inactive | inactive | inactive | – | – | – | – |
| O=S(=O)(NCCC1=CCCCC1)c1ccc(OC(F)(F)F)cc1 | inactive | – | inactive | – | – | -1.46% [at 17.1 µM, percent relative to cAMP agonist control] | -5.33% [at 30.8 µM] | 3.2% [at 30.8 µM] | – |
| COc1ccccc1C(=O)Nc1nnc(SCc2cc(=O)c3ccccc3[nH]2)s1 | inactive | inactive | – | inactive | inactive | – | – | – | inactive [at 12.7 µM] |
| C[C@H](c1ccccc1)N1C[C@H](COCc2ccccc2)Oc2cc(N3CC[C@@H](O)C3)ccc2S1(=O)=O | inactive | – | inactive | – | – | 10.3% [at 17.1 µM, percent relative to cAMP agonist control] | -15.5% [at 30.8 µM] | 20% [at 30.8 µM] | – |
| C=CCN1C(=O)/C(=C/c2ccc(OC(C)=O)c(OCC)c2[N+](=O)[O-])SC1=S | inactive | – | inactive | – | – | 0% [at 17.1 µM, percent relative to cAMP agonist control] | 12.5% [at 30.8 µM] | 52.7% [at 30.8 µM] | – |
| CCOC(=O)N1CCC(Nc2nc3ccccc3n3cnnc23)CC1 | inactive | – | inactive | – | – | 3.86% [at 17.1 µM, percent relative to cAMP agonist control] | -12.2% [at 30.8 µM] | 4.26% [at 30.8 µM] | – |
